LEDGF integ inh: blocks HIV-1 LEDGF/p75-dependent DNA integration | inhibition, % at 3.7 µM | TR-FRET IN-LEDGF/p75 DNA integration, Eu/Cy5 | 0.64% of 370,000 active | AID 743269;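 active = inhibition above the screen-wide mean plus 3 SD, cut at about 13% in these data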;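 note: signal is the Cy5 over europium emission ratio at 671 and 618 nm; 0% = plate median of compound wells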
rCAG RNA binder: r(CAG) repeat RNA binding; TO-PRO-1 dye displacement fluorescence; inhibition, % at 3 µM; 1.3% of 370,000 active; AID 651821;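 active = inhibition above the plate cutoff, the mean of all test compounds on that plate plus 3 SD, cut at about 35% in these data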;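 note: 0% = DMSO alone and 100% = 100 µM mitoxantrone as full dye displacement; higher means more dye released from RNA so lower well fluorescence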
PG9 binder: PG9 antibody binding by small molecule; inhibition, % at 6.7 µM; TR-FRET gp120-PG9 antibody binding; 0.43% of 360,000 active; in the data active = inhibition above about 8.5%
MBD2 DNA inh: MBD2-methylated oligo binding inhibition; inhibition, % at 4.4 µM; 0.31% of 370,000 active; TR-FRET, MBD2 binding to methylated oligonucleotide; Q9UBB5; AID 686964; in the data active = inhibition above about 13%
UHRF1 MBD2 ctr: UHRF1 methyl-DNA binding inhibition; inhibition, % at 4.4 µM; 0.75% of 370,000 active; UHRF1 binding to methylated oligo, TR-FRET; Q96T88; in the data active = inhibition above about 21%;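 note: UHRF1 SRA domain binding a hemimethylated CpG hairpin DNA probe; 0% = median of test compound wells and 100% = reference inhibitor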
Target sequence (Q96T88 whole entry, looked up, the tested form may be a part): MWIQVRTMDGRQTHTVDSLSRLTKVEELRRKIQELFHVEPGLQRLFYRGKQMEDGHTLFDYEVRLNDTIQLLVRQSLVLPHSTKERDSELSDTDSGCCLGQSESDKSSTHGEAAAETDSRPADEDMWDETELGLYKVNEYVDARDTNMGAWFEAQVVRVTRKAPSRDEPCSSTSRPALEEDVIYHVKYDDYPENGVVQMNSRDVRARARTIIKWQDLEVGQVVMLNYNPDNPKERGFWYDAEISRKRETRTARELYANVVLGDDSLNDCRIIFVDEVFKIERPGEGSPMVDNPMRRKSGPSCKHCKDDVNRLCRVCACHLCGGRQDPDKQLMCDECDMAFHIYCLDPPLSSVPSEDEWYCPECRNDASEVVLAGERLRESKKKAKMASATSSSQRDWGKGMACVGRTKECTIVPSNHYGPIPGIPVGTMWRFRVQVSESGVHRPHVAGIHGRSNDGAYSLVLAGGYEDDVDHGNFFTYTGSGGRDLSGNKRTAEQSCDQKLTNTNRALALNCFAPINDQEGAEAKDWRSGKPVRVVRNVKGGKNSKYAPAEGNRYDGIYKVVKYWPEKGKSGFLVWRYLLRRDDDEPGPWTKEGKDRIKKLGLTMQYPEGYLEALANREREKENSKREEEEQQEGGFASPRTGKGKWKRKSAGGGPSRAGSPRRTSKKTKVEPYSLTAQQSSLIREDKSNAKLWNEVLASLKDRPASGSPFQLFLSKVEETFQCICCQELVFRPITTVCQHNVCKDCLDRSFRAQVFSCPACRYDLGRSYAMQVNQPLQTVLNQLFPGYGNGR
DNMT1 block: inhibitors of human DNMT1; DNMT1 molecular beacon, Hinp1I cleavage, fluorescence; 0.83% of 360,000 active; inhibition (reported as % activation of signal), % at 10 µM; in the data active = inhibition above about 50%
IN multimer act: activates HIV-1 integrase multimerization in LEDGF counter-screen; shares compounds with LEDGF integ inh; TR-FRET HIV-1 integrase multimerization, biochemical; activation, % at 7.7 µM; 17% of 2,000 active; AID 1053131; in the data active = activation above about 8.9%
TRFRET interf: optically interferes with TR-FRET readout in LEDGF counter-screen | inhibition, % at 7.7 µM | TR-FRET optical interference counterscreen, HIV-1 IN multimerization | shares compounds with LEDGF integ inh | 2,000 tested, under 10 active;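 active = inhibition above the mean over all tested compounds plus 3 SD, which no compound reached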;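 note: 0% = integrase with antibodies and DMSO and 100% = antibodies without integrase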
IN-LEDGF confirm: LEDGF/p75-dependent HIV-1 integration inhibition, confirmation; inhibition, % at 3.7 µM; shares compounds with LEDGF integ inh; TR-FRET LEDGF/p75-dependent HIV-1 integration, biochemical; 36% of 2,000 active; AID 1053136; in the data active = inhibition above about 14%
* marks the source's active call; other numbers are inactive results. Hits are enriched below; roughly 3.5% of the tested compounds scored in any of these assays.

Results for S=C(Nc1ccc(N2CCOCC2)cc1)Nc1ccc2nc(-c3ccco3)c(-c3ccco3)nc2c1 ?
LEDGF integ inh: 27*; rCAG RNA binder: -13; PG9 binder: -1; MBD2 DNA inh: -3; UHRF1 MBD2 ctr: -5; DNMT1 block: -7; IN multimer act: 18*; TRFRET interf: -65; IN-LEDGF confirm: 51*

Results for O=C(Nc1ccc2c(c1)OCCO2)c1[nH]c(C(F)(F)F)nc1-c1ccccc1 ?
LEDGF integ inh: -3; rCAG RNA binder: 9; PG9 binder: 0; MBD2 DNA inh: 9; UHRF1 MBD2 ctr: 0; DNMT1 block: 3

What do the screens show for `Nn1cnnc1N/N=C/c1cccc(Cl)c1Cl`?
LEDGF integ inh: 56*; rCAG RNA binder: -2; PG9 binder: 0; MBD2 DNA inh: 2; UHRF1 MBD2 ctr: 7; DNMT1 block: -2; IN multimer act: 1; TRFRET interf: -3; IN-LEDGF confirm: -2

How did CCc1ccc(C(=O)NC(=S)Nc2ccc(N3CCOCC3)cc2)cc1 do in these assays?
LEDGF integ inh: -3; rCAG RNA binder: -1; PG9 binder: -2; MBD2 DNA inh: -5; UHRF1 MBD2 ctr: 2; DNMT1 block: 14

Results for Cc1cccc(NC(=S)N(CCN(C)C)C(C)c2ccccn2)c1 (configuration not stated) ?
LEDGF integ inh: 92*; rCAG RNA binder: -1; PG9 binder: -2; MBD2 DNA inh: 4; UHRF1 MBD2 ctr: 2; DNMT1 block: 5; IN multimer act: -2; TRFRET interf: 11; IN-LEDGF confirm: -5

Results for O=[N+]([O-])c1ccc(O)c(C=Nc2cccc3ncccc23)c1 ?
LEDGF integ inh: 20*; rCAG RNA binder: 6; PG9 binder: -4; MBD2 DNA inh: 0; UHRF1 MBD2 ctr: -10; DNMT1 block: -4; IN multimer act: 4; TRFRET interf: -14; IN-LEDGF confirm: -2

Results for CC1=CC(=O)C=CC1=Nc1ccc(N(C)C)cc1 ?
LEDGF integ inh: 27*; rCAG RNA binder: 13; PG9 binder: 5; MBD2 DNA inh: -8; UHRF1 MBD2 ctr: 1; DNMT1 block: 4; IN multimer act: 5; TRFRET interf: -19; IN-LEDGF confirm: 2

Results for COc1ccc(C(=O)C[n+]2ccc3c(c2)nc(Cc2ccccc2)n3C)cc1 ?
LEDGF integ inh: 0; rCAG RNA binder: 7; MBD2 DNA inh: 5; UHRF1 MBD2 ctr: 4

What do the screens show for `CC1=CC(=O)C(Sc2ccc(C)cc2)=CC1=O`?
LEDGF integ inh: 17*; rCAG RNA binder: 8; PG9 binder: 4; MBD2 DNA inh: -8; UHRF1 MBD2 ctr: -4; DNMT1 block: -24; IN multimer act: 5; TRFRET interf: -25; IN-LEDGF confirm: -2

How did Cc1ccsc1C(=O)NC(C)c1ccccc1 (configuration not stated) do in these assays?
LEDGF integ inh: 0; rCAG RNA binder: 0; PG9 binder: -1; MBD2 DNA inh: 0; UHRF1 MBD2 ctr: 2; DNMT1 block: -1

How did O=C(NCc1ccccc1)C1Nc2ccc(OC(F)(F)F)cc2C2C=CCC12 (configuration not stated) do in these assays?
LEDGF integ inh: 22*; rCAG RNA binder: 34; PG9 binder: -2; MBD2 DNA inh: -3; UHRF1 MBD2 ctr: -2; DNMT1 block: -4; IN multimer act: 1; TRFRET interf: -2; IN-LEDGF confirm: -8

How did CN(C1=C(N2CCCCC2)C(=O)c2ccccc2C1=O)c1ccccc1 do in these assays?
LEDGF integ inh: 16*; rCAG RNA binder: -3; PG9 binder: -5; MBD2 DNA inh: 9; UHRF1 MBD2 ctr: 5; DNMT1 block: -16; IN multimer act: 2; TRFRET interf: -11; IN-LEDGF confirm: 3

What do the screens show for `CCc1ccc(CNC(=O)CCS(=O)(=O)Cc2ccccc2F)cc1`?
LEDGF integ inh: 3; rCAG RNA binder: -5; PG9 binder: -2; MBD2 DNA inh: -5; UHRF1 MBD2 ctr: 3; DNMT1 block: 1

What do the screens show for `O=C(OCc1cn(Cc2ccc(C(F)(F)F)cc2)nn1)N1CCCC1`?
LEDGF integ inh: -5; rCAG RNA binder: 2; MBD2 DNA inh: -2; UHRF1 MBD2 ctr: 4

Results for COc1ccc(-c2ccc(C(=O)Nc3cccc(NS(C)(=O)=O)c3)c3occc23)c(C)c1 ?
LEDGF integ inh: 16*; rCAG RNA binder: 12; PG9 binder: 0; MBD2 DNA inh: 3; UHRF1 MBD2 ctr: 0; DNMT1 block: -16; IN multimer act: 5; TRFRET interf: -17; IN-LEDGF confirm: -1

Results for O=S1(=O)CC(N2CCN(CCO)CC2)CN1Cc1ccccc1 (configuration not stated) ?
LEDGF integ inh: 35*; rCAG RNA binder: 0; PG9 binder: 1; MBD2 DNA inh: -7; UHRF1 MBD2 ctr: -1; DNMT1 block: 1; IN multimer act: 1; TRFRET interf: -4; IN-LEDGF confirm: -1

Results for Cc1cc(NC(=O)CC#N)n(-c2ccccc2)n1 ?
LEDGF integ inh: 16*; rCAG RNA binder: -1; PG9 binder: -1; MBD2 DNA inh: 0; UHRF1 MBD2 ctr: 0; DNMT1 block: -2; IN multimer act: -2; TRFRET interf: 10; IN-LEDGF confirm: -6

What do the screens show for `CN1CCN(c2ccc(C(CC(N)=O)NC(=O)Cc3ccc(Br)cc3)cc2[N+](=O)[O-])CC1` (configuration not stated)?
LEDGF integ inh: 0; rCAG RNA binder: -3; PG9 binder: 1; MBD2 DNA inh: 3; UHRF1 MBD2 ctr: 2; DNMT1 block: 1

Results for COc1ccc(S(=O)(=O)Nc2c(NC3CCCCC3)c3ccccc3oc2=O)cc1OC ?
LEDGF integ inh: 2; rCAG RNA binder: -3; PG9 binder: -2; MBD2 DNA inh: 0; UHRF1 MBD2 ctr: -3; DNMT1 block: 4

Source: PubChem BioAssay (several laboratories)
